Screening results (PubChem BioAssay)
HTT cytoprotect = cytoprotection in Huntington HTT-Q103 PC12 cell model; PC12 HTT-Q103 induced, cytoprotection, ATP luminescence, 40 h; Potency, µM (top dose mostly 56.4 µM), for inactives: cytoprotection (ATP increase), hits mostly activators; 230,000 tested, 0.14% active; AID 1471; note: % of control where 0% means no effect; nearly all actives have a fitted effect of over 45% in size
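Stable PC12 Q103-GFP cells in serum-supplemented, phenol red-free DMEM; induction by tebufenozide at 100 nM final; compound dose series; cell viability quantified luminescently from ATP.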
HttQ103 aggreg = mutant huntingtin aggregation inhibition | 220,000 tested, 1.1% active | PC12 HttQ103-GFP aggregates, Acumen cytometry, 40 h | Potency, µM (series often up to 46.1 µM), for the others: top-dose activity change, negative = inhibition, actives largely listed as inhibitors | AID 1688; note: % is set by controls: 0 for no effect and ±100 for the full control effect; nearly all actives have a fitted effect of over 60% in size
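PC12 cells stably carrying ecdysone-inducible HTT exon 1 Q103–GFP were induced with tebufenozide (100 nM final) and treated with library compounds in titration. GFP aggregates in lysates were counted by laser scanning cytometry.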
ATXN viability = viability counter-screen for ATXN expression inhibitors; S2 cells (HEK-293 line with an ATXN2-luciferase reporter) viability, CellTiter-Fluor protease fluorescence, 24 h; Potency, µM (series often up to 56.7 µM), actives largely listed as cytotoxic; 400,000 tested, 0.49% active; AID 651635; note: nearly all actives have a fitted effect of over 40% in size
ATXN2 expr inh = inhibitors of ATXN2 expression; Potency, µM (titrated, usually from 57 µM), inactives show top-dose activity change, negative = inhibition, actives largely listed as inhibitors; HEK-293 ATXN2-luciferase reporter, luminescence, 24 h; AID 1745845; 360,000 tested, 0.72% active; note: % is set by controls: 0 for no effect and ±100 for the full control effect; nearly all actives have a fitted effect of over 55% in size
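qHTS (up to 57 uM final) was run with 24 h compound exposure of reporter cells at 37 °C. Each well was multiplexed: SteadyGlo luminescence measured ATXN2-luciferase expression after a fluorogenic Gly-Phe-AFC viability readout (25 uM final).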
HepG2 tox = kills HepG2 cells in TGF-b inhibitor counter-screen; AID 588856; 410,000 tested, 0.76% active; Potency, µM (highest dose often 46.1 µM), inactives show at the top dose activity change, negative = cytotoxicity, hits mostly cytotoxic; HepG2 CAGA-GFP viability, ATP luminescence, 18 h
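HepG2 CAGA-GFP cells (1000/well, DMEM with 1% FBS) received compound, then TGF-beta at 500 pg/mL final, and were incubated 18 hours at 37 degrees C. Viability was read by CellTiter-Glo luminescence. Media-only wells were set as complete cell-killing and DMSO as no toxicity.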
TGFb inhibitor = inhibitors of TGF-b signaling | HepG2 CAGA-GFP TGF-b/SMAD3 reporter, GFP fluorescence, 18 h; TGF-beta stimulated, 500 pg/mL final | Potency, µM (highest dose often 46.1 µM), without a hit: top-dose activity, negative = inhibition, actives largely listed as inhibitors | 410,000 tested, 1.2% active; note: % is set by controls: 0 for no effect and ±100 for the full control effect; nearly all actives have a fitted effect of over 65% in size
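Smad-responsive CAGA-GFP expression was quantified in HEPG2 cells exposed to compounds and 500 pg/mL final TGF-beta for 18 h at 37 degrees C; unstimulated wells defined full inhibition.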
* hit, by the source's call; i = inactive; u = inconclusive; x = no result shown; ! = not confirmed by another sample; [ ] = another dose, or the depositor's remark. A selection: hits, their analogues and other compounds. The true share with any hit is near 2.8%. Calls come from the whole dose curve; as a rule, active = well fitted curve in the direction sought with a large enough effect; inconclusive = small, poorly fitted or top-dose-only effect, or another doubt; inactive = no such curve, though single readings can be large; an effect the other way counts as inactive or inconclusive. Potency is the fitted concentration of half-maximal effect.

SMILES	HTT cytoprotect	HttQ103 aggreg	ATXN viability	ATXN2 expr inh	HepG2 tox	TGFb inhibitor
CCCS(=O)(=O)NCCc1csc(-c2cccnc2)n1	-1%	x	x	x	x	x
O=C(NCCCn1ccnc1)c1nn2c(C(F)(F)F)cc(-c3ccc(Br)cc3)nc2c1Cl	x	-15%	u	u	5.6µM*	18%
CCC1CCCCN1S(=O)(=O)c1ccc(C(=O)Nc2nnc(-c3ccccc3Cl)o2)cc1 (stereo unspecified)	29%[10 µM]	7.9µM*	u	u	2%	-6%
O=C1c2ccccc2CCC1CNCCc1ccc(O)cc1 (stereo unspecified)	-9%	x	x	x	x	x
Cc1[nH]nc2nc(SCC(=O)NCCC3=CCCCC3)n(-c3ccc(Br)cc3)c(=N)c12	x	x	u	x	-137%	16µM*
Cc1noc(/C=C/c2cccs2)c1S(=O)(=O)N1CCC(C(=O)Nc2ccc(F)c(Cl)c2)CC1	x	x	x	x	-24%	6.3µM*
COc1cc(CN2CCOc3ccc(CN4CCC(O)(c5cccnc5)CC4)cc3C2)cc(OC)c1	x	x	i	x	x	x
COc1ccc(OC)c(CN2C[C@H](Sc3ccc(F)cc3)C[C@H]2C(=O)N(C)C)c1	x	x	i	x	x	x
Clc1ccc(C(Cn2ccnc2)OCc2ccc(Sc3ccccc3)cc2)c(Cl)c1 (stereo unspecified)	x	x	i	u	x	x
O=CC1=C(c2ccccc2)Oc2ccccc2O1	x	x	22µM*	u	-94%	u
Fc1ccc(Nc2nc(NCc3ccco3)c3ccccc3n2)cc1	3%[10 µM]	-26%[9.22 µM]	11µM*	x	18µM*	u
Cc1cc(NO)c(C(C)C)cc1N=O	-74%[10 µM]	3.2µM*	i	0%	-19%	-13%
N#C/C(=C\c1ccc([N+](=O)[O-])o1)c1nc2ccccc2[nH]1	-23%[10 µM]	-24%[9.22 µM]	i	13µM*	-35%	u
CCCc1ccc(C(=O)O)cc1	10%	8%	x	x	x	x
CCN(CC)S(=O)(=O)c1cc([N+](=O)[O-])ccc1NNC(=O)Nc1ccc(Cl)c(Cl)c1	-73%	-18%[9.22 µM]	x	u	-3%	7.1µM*
CC(CCC(C)C(C)(C)C)[C@@H]1CC[C@H]2C3C[C@H](OS(O)(=S)=S)[C@H]4C[C@H](OS(O)(=S)=S)[C@@H](OS(O)(=S)=S)C[C@]4(C)[C@H]3CC[C@]12C (stereo partly drawn) (tested in a mixture with another compound)	x	x	18µM*	u	16µM*	u
COc1cc(OC)nc(C(NC(=O)C2CCN(Cc3c[nH]c4ccccc34)CC2)c2ccc(Cl)cc2)n1 (stereo unspecified)	x	x	x	u	10µM*	u
Cc1cccc2sc(N(CCCN(C)C)C(=O)COc3ccccc3)nc12	x	x	x	x	-32%	x
Oc1cc(-c2cccnc2)cc2cccnc12	x	x	u	u	-46%	u
Nc1ccc(/C=C/c2ccc3ncccc3c2)cc1	5%[10 µM]	12%[9.22 µM]	i	x	7.1µM*!	u
O=C(Nc1ccc(N2CCN(C(=O)c3ccccc3)CC2)c(Cl)c1)c1ccco1	-22%	22µM*	i	-35%	-21%	-12%
CC1CCN(S(=O)(=O)c2cn(CC(=O)Nc3cccc(C(F)(F)F)c3)c(=O)c3ccccc23)CC1	x	x	u	-29%	-32%	13µM*
O=C(Nc1ccc(NC(=O)c2ccc([N+](=O)[O-])o2)cc1Cl)c1ccco1	x	x	i	1%	-27%	9%
Cc1cc(C(=O)N/N=C/c2cc(Br)ccc2OC(=O)c2ccc(Br)cc2)n[nH]1	29%[10 µM]	10µM*	x	x	x	x
CCC(C)C(NC(=O)OC(C)(C)C)C(=O)NC1COC2CC(n3ccc(=O)[nH]c3=O)OC12 (stereo unspecified)	x	x	x	x	2%	10%
Cc1ccc(-c2ccnc(-n3ncc(C(=O)N4CCCCC4c4cccnc4)c3C3CC3)n2)o1 (stereo unspecified)	x	x	i	x	x	x
Oc1c(C(Nc2cccnc2)c2ccc(C(F)(F)F)cc2)ccc2cccnc12 (stereo unspecified)	x	x	x	x	-48%	u
